Measurements published in PubChem BioAssay (NCI).
This is part of a sample that, as a whole, favours compounds with a hit. Of some 79,000 tested, about 15% had one in any assay. The source made the active and inactive calls. Cut-off read from the data, not from the text of the source: active = growth inhibition above about 70%; inactive = the rest.

Experiments:
[1] = NCI Yeast Anticancer Drug Screen. Data for the rad52 strain (AID 147);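 note: 0% = growth of vehicle-treated control cultures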; details: S. cerevisiae rad52 mutant growth inhibition, hits give high values
Procedure, shortened: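 Inhibition of yeast growth, referenced to vehicle controls, was the measured output for a strain with defective DNA damage repair.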

[2] = NCI Yeast Anticancer Drug Screen. Data for the wt1 strain (AID 149);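 note: 0% = growth of vehicle-treated wt1 cultures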; details: S. cerevisiae wt1 strain (SPY 50644) growth inhibition, hits give high values
Procedure, shortened: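 Growth inhibition read against vehicle controls after compound exposure of the wt1 yeast strain.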

[3] = NCI Yeast Anticancer Drug Screen. Data for the rad50EPP+ strain (AID 151);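 note: 0% = growth of vehicle-treated control cultures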; details: S. cerevisiae rad50 mutant strain, hits give high values
Procedure, shortened: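 Genetically defined yeast (rad50EPP+, DNA damage repair alteration) is grown with compound, and inhibition of growth is expressed relative to vehicle-treated controls.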

[4] = NCI Yeast Anticancer Drug Screen. Data for the mgt1 strain (AID 153); details: S. cerevisiae mgt1 mutant growth inhibition, hits give high values
Procedure, shortened: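 In the mgt1 strain, test compounds were added and growth inhibition was determined relative to vehicle-treated controls.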

[5] = NCI Yeast Anticancer Drug Screen. Data for the rad50 strain (AID 155);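 note: 0% = growth of vehicle-only cultures of the same strain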; details: S. cerevisiae rad50 strain growth inhibition, hits give high values
Procedure, shortened: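 Readout: growth inhibition relative to vehicle-treated cultures. Compound exposure was carried out in a genetically defined yeast strain deficient in DNA damage repair.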

[6] = NCI Yeast Anticancer Drug Screen. Data for the mec2-1 strain (AID 157); details: S. cerevisiae mec2-1 strain, hits give high values
Procedure, shortened: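 Each compound was tested on mec2-1 yeast, a strain altered in DNA damage repair or cell cycle control. Growth inhibition is reported relative to vehicle.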

[7] = NCI Yeast Anticancer Drug Screen. Data for the rad14 strain (AID 159);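 note: 0% = growth of vehicle-treated control cultures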; details: S. cerevisiae rad14 strain growth inhibition, hits give high values
Procedure, shortened: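 Growth inhibition vs vehicle controls; genetically altered yeast strain (DNA damage repair defect) treated with test compounds.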

[8] = NCI Yeast Anticancer Drug Screen. Data for the sgs1 mgt1 strain (AID 161);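 note: 0% = growth of cultures given vehicle only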; details: S. cerevisiae sgs1 mgt1 strain, hits give high values
Procedure, shortened: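 Mutant yeast exposed to compound; growth scored against vehicle-only wells.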

[9] = NCI Yeast Anticancer Drug Screen. Data for the CLN2oe strain (AID 163);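 note: 0% = growth of vehicle-only control cultures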; details: S. cerevisiae CLN2oe strain, hits give high values
Procedure, shortened: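 First, the altered yeast strain was treated with each compound; second, its growth was measured; finally, inhibition was derived by comparison with vehicle controls.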

[10] = NCI Yeast Anticancer Drug Screen. Data for the cln2 rad14 strain (AID 165);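 note: 0% = growth equal to vehicle treated cultures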; details: S. cerevisiae cln2 rad14 strain, hits give high values
Procedure, shortened: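 Test compounds were added to cln2 rad14 yeast cultures; inhibition of growth was then determined by comparison with vehicle treatment.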

[11] = NCI Yeast Anticancer Drug Screen. Data for the bub3 strain (AID 167); details: S. cerevisiae bub3 mutant strain, hits give high values
Procedure, shortened: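 Readout: yeast growth inhibition, expressed relative to vehicle-only wells. The test organism is a mutant strain from a panel with lesions in DNA repair or checkpoint genes.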

[12] = NCI Yeast Anticancer Drug Screen. Data for the wt2 strain (AID 169);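 note: 0% = growth of vehicle-treated yeast cultures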; details: S. cerevisiae wt2 strain growth inhibition, hits give high values
Procedure, shortened: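 The panel's yeast strains carry defined changes in DNA repair or cell cycle genes. Each strain is grown with compound, and growth loss is scored relative to vehicle.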

[13] = NCI Yeast Anticancer Drug Screen. Data for the mlh1 strain (AID 171);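 note: 0% = growth of vehicle-treated control cultures of the same strain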; details: S. cerevisiae mlh1 strain growth inhibition, hits give high values
Procedure, shortened: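 Inhibition values reflect reduced yeast growth in the presence of compound, referenced to vehicle controls, using a strain chosen for its alteration in DNA repair or cell cycle control.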

[14] = NCI Yeast Anticancer Drug Screen. Data for the sgs1 strain (AID 173);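 note: 0% = growth of vehicle-only control cultures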; details: S. cerevisiae sgs1 mutant, hits give high values
Procedure, shortened: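 Vehicle-treated cultures served as reference for growth inhibition of a yeast strain altered in DNA damage repair or cell cycle control after compound exposure.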

[15] = NCI Yeast Anticancer Drug Screen. Data for the mlh1 rad18 strain (AID 175); details: S. cerevisiae mlh1 rad18 strain growth inhibition, hits give high values
Procedure, shortened: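 Inhibition values reflect reduced growth of mutant yeast versus vehicle-treated controls following compound exposure; the mutations affect DNA damage repair.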

[16] = NCI Yeast Anticancer Drug Screen. Data for the rad18 strain (AID 177); details: S. cerevisiae rad18 mutant growth inhibition, hits give high values
Procedure, shortened: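 Steps: expose repair-mutant yeast to compound; measure growth; express as inhibition relative to vehicle control.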

[17] = at 5.0 µM (retest, dose inferred, filed as 0.5)
[18] = at 50.0 µM (retest, dose inferred, filed as 5.0)

Measured: growth inhibition

O=[N+]([O-])O.[NH-]C1CCCCC1[NH-].[NH-]C1CCCCC1[NH-].[NH-]C1CCCCC1[NH-].[OH-].[OH-].[OH-].[Pt+4].[Pt+4].[Pt+4] (stereo unspecified)
active: [15]; [18] 71% | [16]; at 100.0 µM 82%
inactive: [1]; at 1.2 µM -29% | [1]; at 3.7 µM -36% | [1]; at 11.0 µM -51% | [1]; at 33.0 µM -26% | [1]; at 100.0 µM -25% | [2]; at 1.2 µM -15% | [2]; at 3.7 µM -12% | [2]; at 11.0 µM -14% | [2]; at 33.0 µM -14% | [2]; at 100.0 µM -3% | [3]; at 1.2 µM -28% | [3]; at 3.7 µM -26% | [3]; at 11.0 µM -19% | [3]; at 33.0 µM -28% | [3]; at 100.0 µM -31% | [4]; at 1.2 µM -14% | [4]; at 3.7 µM -15% | [4]; at 11.0 µM -19% | [4]; at 33.0 µM -12% | [4]; at 100.0 µM -7% | [5]; at 1.2 µM -6% | [5]; at 3.7 µM -14% | [5]; [17] 17% | [5]; at 11.0 µM -14% | [5]; at 33.0 µM -2% | [5]; [18] 20% | [5]; at 50.0 µM 50.8% | [5]; at 100.0 µM -11% | [6]; at 1.2 µM 12% | [6]; at 3.7 µM -6% | [6]; [17] 16% | [6]; at 11.0 µM 0% | [6]; at 33.0 µM 4% | [6]; [18] 14% | [6]; at 50.0 µM -15.5% | [6]; at 100.0 µM 63% | [7]; at 1.2 µM -5% | [7]; at 3.7 µM -16% | [7]; at 11.0 µM -33% | [7]; at 33.0 µM -5% | [7]; at 100.0 µM -10% | [8]; [17] 27% | [8]; [18] 45% | [8]; at 50.0 µM -22.4% | [9]; at 1.2 µM -8% | [9]; at 3.7 µM -17% | [9]; at 11.0 µM -17% | [9]; at 33.0 µM -23% | [9]; at 100.0 µM -13% | [10]; [17] 12% | [10]; [18] 21% | [10]; at 50.0 µM -7.35% | [11]; at 1.2 µM -4% | [11]; at 3.7 µM -9% | [11]; [17] 20% | [11]; at 11.0 µM -14% | [11]; at 33.0 µM -14% | [11]; [18] 25% | [11]; at 50.0 µM -32% | [11]; at 100.0 µM -9% | [12]; at 1.2 µM -46% | [12]; at 3.7 µM -58% | [12]; at 11.0 µM -55% | [12]; at 33.0 µM -51% | [12]; at 100.0 µM -36% | [13]; at 1.2 µM 2% | [13]; at 3.7 µM -10% | [13]; at 11.0 µM -6% | [13]; at 33.0 µM -13% | [13]; at 100.0 µM 12% | [14]; at 1.2 µM -22% | [14]; at 3.7 µM -30% | [14]; at 11.0 µM -19% | [14]; at 33.0 µM 6% | [14]; at 100.0 µM 8% | [15]; [17] 40% | [15]; at 50.0 µM 28.6% | [16]; at 1.2 µM -21% | [16]; at 3.7 µM 2% | [16]; at 11.0 µM 18% | [16]; at 33.0 µM 54%

O=c1oc2ccccc2c(O)c1C(c1ccc2c(c1)Cc1ccccc1-2)c1c(O)c2ccccc2oc1=O
inactive: [1]; at 1.2 µM -7% | [1]; at 3.7 µM 15% | [1]; at 11.0 µM 19% | [1]; at 33.0 µM 65% | [2]; at 1.2 µM -16% | [2]; at 3.7 µM -5% | [2]; at 11.0 µM 5% | [2]; at 33.0 µM 53% | [3]; at 1.2 µM -16% | [3]; at 3.7 µM 43% | [3]; at 11.0 µM 46% | [3]; at 33.0 µM 50% | [3]; at 100.0 µM 51% | [4]; at 1.2 µM 6% | [4]; at 3.7 µM 8% | [4]; at 11.0 µM 31% | [5]; at 1.2 µM 1% | [5]; at 3.7 µM 14% | [5]; [17] 17% | [5]; at 11.0 µM 22% | [5]; at 33.0 µM 61% | [5]; [18] 5% | [6]; at 1.2 µM -18% | [6]; at 3.7 µM -4% | [6]; [17] 12% | [6]; at 11.0 µM 25% | [7]; at 1.2 µM 9% | [7]; at 3.7 µM 14% | [7]; at 11.0 µM 18% | [8]; [17] -14% | [9]; at 1.2 µM 23% | [9]; at 3.7 µM 0% | [9]; at 11.0 µM 15% | [10]; [17] 10% | [11]; at 1.2 µM -7% | [11]; at 3.7 µM -2% | [11]; [17] 18% | [11]; at 11.0 µM 13% | [11]; at 33.0 µM 63% | [12]; at 1.2 µM -17% | [12]; at 3.7 µM -14% | [12]; at 11.0 µM 52% | [13]; at 1.2 µM 4% | [13]; at 3.7 µM 3% | [13]; at 11.0 µM 25% | [14]; at 1.2 µM 18% | [14]; at 3.7 µM 29% | [14]; at 11.0 µM 17% | [15]; [17] 14% | [15]; [18] 59% | [16]; at 1.2 µM 21% | [16]; at 3.7 µM 25% | [16]; at 11.0 µM 23% | [16]; at 33.0 µM 52%
active: [1]; at 100.0 µM 96% | [2]; at 100.0 µM 97% | [4]; at 33.0 µM 97% | [4]; at 100.0 µM 97% | [5]; at 50.0 µM 70.2% | [5]; at 100.0 µM 96% | [6]; at 33.0 µM 95% | [6]; [18] 92% | [6]; at 50.0 µM 89% | [6]; at 100.0 µM 97% | [7]; at 33.0 µM 97% | [7]; at 100.0 µM 98% | [8]; [18] 96% | [8]; at 50.0 µM 73.4% | [9]; at 33.0 µM 91% | [9]; at 100.0 µM 97% | [10]; [18] 95% | [10]; at 50.0 µM 79% | [11]; [18] 95% | [11]; at 50.0 µM 75.9% | [11]; at 100.0 µM 96% | [12]; at 33.0 µM 95% | [12]; at 100.0 µM 93% | [13]; at 33.0 µM 96% | [13]; at 100.0 µM 98% | [14]; at 33.0 µM 83% | [14]; at 100.0 µM 97% | [15]; at 50.0 µM 88% | [16]; at 100.0 µM 96%
